PubChem BioAssay (NCI)
Compounds without any hit were thinned out: in the full panel of roughly 83,000, 20% have a hit.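 How to read the values: 0–100, growth inhibition (40 = 60% inhibited); 0, no net growth; -100 to 0, cell death (-40 = 40% of starting cells died; -100 = all dead).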 A number with no mark means an inactive call. Calls of active or inactive are those of the source. The calls were made as follows: active = growth percent below 10; inactive = the rest.

Key:
Assay in all cases: NCI-60 one-dose screen, 48 h (100 = growth as untreated, 0 = no growth, -100 = all killed)
HT29 colon = conditions: 10 µM unless noted
SNB-75 CNS = conditions: 10 µM unless noted
SNB-19 CNS = conditions: 10 µM unless noted
U251 CNS = conditions: 10 µM unless noted
SK-MEL-5 melanoma = conditions: 10 µM unless noted
UACC-62 melanoma = conditions: 10 µM unless noted
LOX IMVI melanoma = conditions: 10 µM unless noted
SK-MEL-28 melanoma = conditions: 10 µM
SK-MEL-2 melanoma = conditions: 10 µM unless noted
PC-3 prostate = conditions: 10 µM unless noted

`CN(C)/C=C1\SC(=Nc2ccc(Cl)cc2)NC1=O` showed a growth (HT29 colon) of 110%, a growth (SNB-75 CNS) of 96.4% and a growth (SNB-19 CNS) of 102%. It also gave a growth (U251 CNS) of 99.7%, a growth (SK-MEL-5 melanoma) of 97% and a growth (UACC-62 melanoma) of 95.2%. The growth (LOX IMVI melanoma) was 101%, the growth (SK-MEL-28 melanoma) was 101% and the growth (SK-MEL-2 melanoma) was 104%.

Compound `Clc1ccc(Nc2scc3[n+]2CCC3)cc1` has a growth (HT29 colon) of 106%, a growth (SNB-75 CNS) of 94.3% and a growth (SNB-19 CNS) of 98.4%. It also gave a growth (U251 CNS) of 98%, a growth (PC-3 prostate) of 89.2% and a growth (UACC-62 melanoma) of 87.3%. It also gave a growth (LOX IMVI melanoma) of 102%, a growth (SK-MEL-28 melanoma) of 100% and a growth (SK-MEL-2 melanoma) of 106%.

With `O=C(Nc1ccc(N2CCNCC2)cc1)c1[nH]ncc1Nc1ncnc2sc3c(c12)CCC3` the growth (HT29 colon) was -67.3% (active), the growth (SNB-75 CNS) was -99.5% (active) and the growth (SNB-19 CNS) was -99.5% (active). For the same compound, the growth (U251 CNS) was -96.5% (active), the growth (PC-3 prostate) was -83.6% (active) and the growth (UACC-62 melanoma) was -85.1% (active). The growth (LOX IMVI melanoma) was -91.4% (active), the growth (SK-MEL-28 melanoma) was -84.7% (active) and the growth (SK-MEL-2 melanoma) was 4.15% (active).

With `O=C(CN1C(=O)/C(=C\c2ccc(Cl)cc2)SC1=S)Nc1ncc(Cc2ccc(Cl)cc2)s1` the growth (HT29 colon) was 110%, the growth (SNB-75 CNS) was 88.6% and the growth (SNB-19 CNS) was 102%. For the same compound, the growth (U251 CNS) was 100%, the growth (SK-MEL-5 melanoma) was 95.7% and the growth (UACC-62 melanoma) was 99.9%. The growth (LOX IMVI melanoma) was 92.9%, the growth (SK-MEL-28 melanoma) was 106% and the growth (SK-MEL-2 melanoma) was 105%.

For `COc1ccc(CCN2C(=O)CCSC2=S)cc1OC`, the growth (HT29 colon) was 107%, the growth (SNB-75 CNS) was 84.7% and the growth (SNB-19 CNS) was 103%. The growth (U251 CNS) was 97.2%, the growth (SK-MEL-5 melanoma) was 94.6% and the growth (UACC-62 melanoma) was 94.6%. It also gave a growth (LOX IMVI melanoma) of 91.1%, a growth (SK-MEL-28 melanoma) of 98.2% and a growth (SK-MEL-2 melanoma) of 102%.

`COc1ccc(CCN2C(=O)/C(=C/c3ccc(C4Oc5ccccc5C5CC(c6cccc(OC)c6)=NN54)cc3)SC2=S)cc1` (centres undefined) gave a growth (HT29 colon) of 104%, a growth (SNB-75 CNS) of 90.5% and a growth (SNB-19 CNS) of 99.1%. The growth (U251 CNS) was 101%, the growth (SK-MEL-5 melanoma) was 99% and the growth (UACC-62 melanoma) was 102%. For the same compound, the growth (LOX IMVI melanoma) was 96.4%, the growth (SK-MEL-28 melanoma) was 101% and the growth (SK-MEL-2 melanoma) was 99.8%.

For `O=c1oc2ccc(F)cc2c(=O)n1-c1ccc(Cl)cc1F`, the growth (HT29 colon) was 26.7%, the growth (SNB-75 CNS) was -13.6% (active) and the growth (SNB-19 CNS) was 16.1%. For the same compound, the growth (U251 CNS) was 2.3% (active), the growth (PC-3 prostate) was 0.0571% (active) and the growth (UACC-62 melanoma) was -8.7% (active). For the same compound, the growth (LOX IMVI melanoma) was 16.9%, the growth (SK-MEL-28 melanoma) was 14.7% and the growth (SK-MEL-2 melanoma) was -28.7% (active).

In the case of `Cc1cccc(NC(=O)c2sc3nc4c(cc3c2N)CCCC4)c1C`, the growth (HT29 colon) is reported as 2.81% (active), the growth (SNB-75 CNS) is reported as 10.8% and the growth (SNB-19 CNS) is reported as 26.2%. The growth (U251 CNS) was 15.1%, the growth (PC-3 prostate) was 21.2% and the growth (UACC-62 melanoma) was 38.7%. It also gave a growth (LOX IMVI melanoma) of 42.3%, a growth (SK-MEL-28 melanoma) of 68.5% and a growth (SK-MEL-2 melanoma) of 49.1%.

`Cc1ccc(Nc2nc(N)c3ccccc3n2)cc1Cl` gave a growth (HT29 colon) of 27.4%, a growth (SNB-75 CNS) of 95.2% and a growth (SNB-19 CNS) of 84.4%. It also gave a growth (U251 CNS) of 61.8%, a growth (PC-3 prostate) of 60.4% and a growth (UACC-62 melanoma) of 53.9%. For the same compound, the growth (LOX IMVI melanoma) was 40.4%, the growth (SK-MEL-28 melanoma) was 102% and the growth (SK-MEL-2 melanoma) was 50.9%.

For `COc1ccc(C(=O)Nc2ccc3nc(N4CCCCC4)cc(C)c3c2)cc1OC`, the growth (HT29 colon) was 20.8%, the growth (SNB-75 CNS) was 102% and the growth (SNB-19 CNS) was 109%. The growth (U251 CNS) was 69.3%, the growth (PC-3 prostate) was 45.1% and the growth (UACC-62 melanoma) was 98.5%. For the same compound, the growth (SK-MEL-28 melanoma) was 94.5% and the growth (SK-MEL-2 melanoma) was 119%.
